Assays:
[1] = target: T1, Aspartate--tRNA(Asp/Asn) ligase (Mycobacterium tuberculosis (strain ATCC 25618 / H37Rv)) (UniProt P9WFW3); assay: Assay for Asp RNA synthetase-1 from Mycobacterium tuberculosis; assay type: functional; parameters: scale not given: direction of the effect not stated beside the values; settings: 30 µM; also: in the data most compounds retested in dose-response had high values
T1 sequence (whole entry): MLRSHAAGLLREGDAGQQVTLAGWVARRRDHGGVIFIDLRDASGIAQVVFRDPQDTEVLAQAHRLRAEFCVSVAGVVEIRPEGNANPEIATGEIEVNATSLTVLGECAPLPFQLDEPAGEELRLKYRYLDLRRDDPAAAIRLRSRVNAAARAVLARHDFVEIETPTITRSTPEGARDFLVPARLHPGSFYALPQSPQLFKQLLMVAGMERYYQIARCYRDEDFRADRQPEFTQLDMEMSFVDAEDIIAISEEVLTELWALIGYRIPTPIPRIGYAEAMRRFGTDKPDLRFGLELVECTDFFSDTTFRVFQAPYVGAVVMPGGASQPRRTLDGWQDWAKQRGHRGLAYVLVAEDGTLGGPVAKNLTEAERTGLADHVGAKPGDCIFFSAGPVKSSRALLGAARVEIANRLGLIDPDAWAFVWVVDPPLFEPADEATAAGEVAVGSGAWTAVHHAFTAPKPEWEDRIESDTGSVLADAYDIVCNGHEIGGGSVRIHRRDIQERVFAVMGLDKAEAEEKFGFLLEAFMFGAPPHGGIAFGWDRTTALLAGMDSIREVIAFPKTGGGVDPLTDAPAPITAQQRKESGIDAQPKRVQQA

[2] = target: Shiga toxin 2 (Escherichia coli O157:H7) (UniProt P09385+P09386); assay: E. coli 0.157:H7 Shiga Toxin SOP - stx2 screening assay; assay type: functional; parameters: scale not given: direction of the effect not stated beside the values; settings: 30 µM

CC(CN1CCC2(CC1)c1nc[nH]c1CCN2S(C)(=O)=O)C(F)(F)F (configuration not stated)
Percent Effect [1]: 2.76% | Percent Effect [2]: 4.49%

CCn1ccnc1CN(C)CC1CCCN1c1cccnn1 (configuration not stated)
Percent Effect [1]: 7.69% | Percent Effect [2]: -26.1%

CC(=O)N1CCCC1c1ccc(-c2c(C)noc2C)cn1 (configuration not stated)
Percent Effect [1]: -1.44% | Percent Effect [2]: -2.58%

O=C(CCc1nccs1)N1CCN(c2ccc(Br)cn2)CC1
Percent Effect [1]: 3.92% | Percent Effect [2]: 23.4%

O=C(c1ccsc1)N1CC(C(=O)N2CCOCC2)C2(CCOCC2)C1 (configuration not stated)
Percent Effect [1]: -3.83% | Percent Effect [2]: -2.66%

CN(Cc1ccncc1)C(=O)Nc1cnn(CC2CCCO2)c1 (configuration not stated)
Percent Effect [1]: 2.49% | Percent Effect [2]: -5.44%

CC(C)(CNC(=O)CCOc1cccc(F)c1)C(N)=O
Percent Effect [1]: -0.256% | Percent Effect [2]: 29.6%

Cc1ccc(CN2CCCC3(CCN(S(C)(=O)=O)C3)C2)o1 (configuration not stated)
Percent Effect [1]: 5.01% | Percent Effect [2]: 3.27%

Cc1ccc(C(=O)N2C[C@@H]3COC[C@]3(COc3cccnc3)C2)cn1
Percent Effect [1]: 2.55% | Percent Effect [2]: -13.2%

Cc1n[nH]c(=O)c2c(NC(=O)CN3CCC(O)CC3)oc(C)c12
Percent Effect [1]: 1.28% | Percent Effect [2]: -66.6%

COc1ccc(NC(=O)C2CCOC2)c(N2CCN(C(C)=O)CC2)n1 (configuration not stated)
Percent Effect [1]: 1.42% | Percent Effect [2]: -6.14%

CCn1nc2c(cc1=O)CN(CC(=O)Nc1nc(C)c(C)s1)CC2
Percent Effect [1]: 3.7% | Percent Effect [2]: -30.8%

CCn1c(CN(C)C)nnc1C1CCN(c2ccnc(C)c2)CC1
Percent Effect [1]: 4.18% | Percent Effect [2]: -16.1%

COc1ccc(CC(=O)N2CCCN(c3ccc(C#N)cc3)CC2)cc1
Percent Effect [1]: 5.93% | Percent Effect [2]: -7.8%

Cn1ccc(C(=O)N2CCC(Cc3cccc4cccnc34)C2)n1 (configuration not stated)
Percent Effect [1]: -7.19% | Percent Effect [2]: 15.7%

Cn1cc(-c2ncnc3c2CCN(C(=O)N2CCOCC2)CC3)cn1
Percent Effect [1]: -8.2% | Percent Effect [2]: -1.95%

— ChEMBL document CHEMBL3988442, “University of Dundee, Small-Polar-MMV Screening Library” (2021)
